Measured values from PubChem BioAssay AID504332 (National Center for Advancing Translational Sciences (NCATS), 2011).
“And” between values parts separate entries of the source, which are not always exact repeats. Equal values may be shown once. Screen size: about 350,000 compounds; about 31,000 (8.9%) were called active. Inconclusive results (about 15%) are left out. Calls follow the shape of the dose curve; as a rule, active = well fitted inhibition curve with a large enough effect; inconclusive = small, poorly fitted or top-dose-only effect; inactive = no such curve, though single readings can be large or run the other way. The list comes from a sample in which actives are over-represented; it also holds similar structures and randomly drawn compounds. The source holds several records for some structures; these can differ, active in one and inactive in another.

The compounds below were run against Histone-lysine N-methyltransferase EHMT2 (Homo sapiens) (UniProt Q96KQ7) (assay: qHTS Assay for Inhibitors of Histone Lysine Methyltransferase G9a). Conditions: G9a H3K9 monomethylation, AlphaScreen, 2 h; series mostly up to 59 µM; activity, negative = inhibition: at the top concentration.
Summary of the method: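 AlphaScreen read-out: biotin-H3K9 peptide (500 nM) methylation by 20 nM enzyme with 20 uM SAM, 2 h at room temperature after 15 min compound preincubation; anti-monomethyl H3K9 antibody plus donor/acceptor beads, 10 min dark.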
% is scaled to controls: 0 for no effect and ±100 for the full control effect; potency is read from the fitted curve at half-maximal effect.
Also: nearly all actives have a fitted effect of over 75% in size.

Sequence of Histone-lysine N-methyltransferase EHMT2 (Homo sapiens) (Q96KQ7 913-1193 limits assumed): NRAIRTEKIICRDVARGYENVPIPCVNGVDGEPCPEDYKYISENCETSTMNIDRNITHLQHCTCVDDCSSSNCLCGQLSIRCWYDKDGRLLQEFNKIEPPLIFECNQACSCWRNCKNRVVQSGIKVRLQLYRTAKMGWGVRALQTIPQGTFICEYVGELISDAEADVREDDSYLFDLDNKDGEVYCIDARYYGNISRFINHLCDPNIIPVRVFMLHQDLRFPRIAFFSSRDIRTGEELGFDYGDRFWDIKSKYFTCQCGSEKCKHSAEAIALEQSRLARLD

activity, negative = inhibition, inactive:
O=C(COC(=O)Cc1ccc(F)cc1)Nc1cc(S(=O)(=O)N2CCOCC2)ccc1N1CCCC1 -1.2%, O=C(CCS(=O)(=O)c1ccc2c(c1)NC(=O)CS2)NCc1ccccc1Cl 11.3% [at 102 µM], CCOC(=O)c1[nH]c2ccc(OC)cc2c1NC(=O)CCN1CCN(Cc2ccccc2)CC1 -13.9% [at 2.33 µM], COc1ccc(/C=N/NC(=O)c2cccc(C(F)(F)F)c2)cc1 15.8%, O=C(NCCN1CCOCC1)/C(=C/c1ccc(F)cc1)NC(=O)c1ccccc1 8.68% [at 102 µM], CCc1nc2c(cnn2-c2ccc(C)cc2)c(=O)n1-c1ccc(C)cc1 11.6%, Cc1c(NC(=O)CSc2nnc(-c3cccnc3)n2N)c(=O)n(-c2ccccc2)n1C 24.5% [at 12.7 µM], COc1ccc(Nc2ncc(C(=O)Nc3cc(C)ccc3OC)c3ccccc23)cc1 -0.322%, O=C(CCOc1ccccc1)N(Cc1cccnc1)c1nc2ccc(Cl)cc2s1 -3.53%, COc1cccc(-n2nc(C(=O)N3CCN(Cc4ccccc4)CC3)c3ccccc3c2=O)c1 -35.7% [at 102 µM], CN=C1S/C(=C\c2c(OC)cc(OC)cc2OC)C(=O)N1C -4.41% [at 102 µM], COc1cc(OC)cc(-c2nc3nc(C)c(CCC(=O)Nc4ccccc4)c(C)n3n2)c1 -2.91%, CCC(=O)N(Cc1cc2ccccc2[nH]c1=O)c1ccc(OC)cc1 3.58% [at 102 µM], Cc1cc(=O)n2[nH]c(-c3cccc(Cl)c3)cc2n1 -10.1% [at 102 µM], CC(C)(C)OC(=O)Nc1ccc([C@@H](NC(=O)OC(C)(C)C)C(=O)OC(C)(C)C)cc1 9.51% [at 0.501 µM], COc1cccc(C(=O)NC(=O)Nc2ccc(-c3cc(C(F)(F)F)nn3-c3ccccc3)cc2)c1 11.4%, Cc1ccccc1NC(=O)C(C)OC(=O)CCC(=O)N(CC(C)C)c1c(N)n(CC(C)C)c(=O)[nH]c1=O (configuration not stated) -28.5%, O=C(Nc1c2c(nn1-c1ccc(F)cc1)CS(=O)C2)C12CC3CC(CC(C3)C1)C2 (configuration not stated) -7.51% [at 102 µM], COc1ccc(/C=N\NC(=O)c2sc(N)nc2C)cc1OC 63.3%, COC(=O)c1ccccc1NC(=O)Cn1c(=O)cc(C)c2c(C)nn(-c3cccc(Cl)c3C)c21 1.79%, CCN1C(=O)[C@H]2[C@@H](c3ccc(C)cc3)N3C(=O)N(c4cccc(Br)c4)C(=O)[C@@]3(CC)[C@H]2C1=O -0.448% [at 2.33 µM], Cc1cc(NC(=O)COc2ccc([N+](=O)[O-])cc2)no1 -2.93% [at 12.7 µM], COc1cc(C#Cc2ccc3cc(CCCO)oc(=O)c3c2)cc(OC)c1 -2.15% [at 0.501 µM], O=C(/C=C(O)/C=C/c1ccc(O)cc1)/C=C/c1ccc(O)cc1 1.18% [at 0.501 µM], Nc1ccc(C(=O)NCc2ccccc2)cc1 -1.36% [at 102 µM], Cc1nc2cnc(Nc3ccccc3)nc2n(C[C@H]2CCCO2)c1=O 8.09% [at 0.501 µM], Cc1ccccc1C1=NC(C(F)(F)F)(C(F)(F)F)c2c(n(-c3ccc(F)cc3)c(=O)[nH]c2=O)N1 3.46% [at 102 µM], OC(COc1ccc2ccccc2c1)CN1CCOCC1 (configuration not stated) -4.94%, COc1ccc(C2(C#N)CCC(C(=O)O)CC2)cc1OC1CCCC1 (configuration not stated) -32.8% [at 12.7 µM], Cc1ccccc1NC(=O)Cn1c(=O)n(CC2CCC(C(=O)NCCc3ccccc3)CC2)c(=O)c2ccccc21 (configuration not stated) 6.89%, CC(=O)Nc1ccc(NC(=O)C2CCCN(S(=O)(=O)c3ccc4c(c3)CCCC(=O)N4)C2)cc1 (configuration not stated) -26.3%, COc1ccc(N(CCC(=O)NCCc2ccccc2)S(=O)(=O)c2ccc(C)cc2C)cc1 12.2% [at 12.7 µM], Cc1cccc(OCCC(=O)Nc2cc(S(=O)(=O)N3CCCCC3)ccc2N2CCOCC2)c1 -11.2% [at 102 µM], COc1cccc2sc(Nc3nc(C)c(C(C)=O)s3)nc12 34.5%, O=C(Nc1nc2ccccc2s1)c1ccc2c(c1)OCO2 11.3%, CC1(C)CC(=O)c2ccc(O)cc2O1 43.9% [at 102 µM], COc1ccccc1NC(=O)c1cc(S(=O)(=O)NCCc2ccccc2)ccc1F -2.37%, COc1ccc(NC(=O)CCCC(=O)c2ccccc2)cc1 23.7% [at 102 µM], COC(=O)C1CCN(C(=O)NC2CC(=O)N(c3ccc4c(c3)OCCO4)C2)CC1 (configuration not stated) 21.6% [at 0.501 µM], O=C(COc1ccccc1F)OCc1cc(=O)n2nc(C3CCCCC3)sc2n1 8.46%, CC(OC(=O)CN1C(=O)c2ccccc2C1=O)C(=O)c1ccccc1 (configuration not stated) 12.8% [at 12.7 µM], COc1ccc(C(=O)N/N=C2\CCS(=O)(=O)c3ccc(F)cc32)cc1OC 27.4% [at 12.7 µM], CC(=O)NC(CC(=O)O)c1ccc(F)cc1 (configuration not stated) -46.2% [at 102 µM], COc1ccccc1C(=O)Nn1cnnc1 10.5% [at 102 µM], CC(C)=C(NC(=O)c1ccco1)C(=O)NCCc1nc2ccccc2[nH]1 6.16% [at 2.33 µM], Oc1ccc2ccccc2c1N=Nc1nccs1 12.3% [at 0.501 µM], O=C(c1cccc(Cl)c1)N1CCN(CCc2ccncc2)CC1 1.83%, Cc1ccsc1C(=O)NCCc1ccco1 -0.499% [at 12.7 µM], CC1(C)O[C@H]2CC(=O)OCC23[C@H]2CC[C@@]4(C)[C@H](c5ccoc5)OC(=O)[C@H]5O[C@]54[C@]2(C)C(=O)C[C@@H]13 (some centres not stated) 12.6% [at 12.7 µM], CCOC(=O)c1c(NC(=O)/C(C#N)=C/c2ccccc2)sc2c1CCC2 -0.979%, CCC(=O)N1N=C(c2ccc(OC)cc2)CC1c1cn(-c2ccccc2)nc1-c1cccs1 (configuration not stated) 8.55%, CC(C)(CCl)C(=O)Nc1ccc(Sc2ccc(F)cc2)cc1 -58.2% [at 2.33 µM], CCC(C)c1ccc2oc(-c3ccc(NC(=O)c4cc5ccccc5o4)cc3)nc2c1 (configuration not stated) -8.57%, Cn1c(=O)[nH]c(=O)c2c1[nH]c(=S)n2Cc1ccccc1 -14.7% [at 2.33 µM], CC(=O)NS(=O)(=O)c1ccc2c(c1)Cc1cc(S(=O)(=O)NC(C)=O)ccc1-2 -3.76% [at 0.501 µM], COc1ccc(Cc2nnc(SCC(=O)N(c3ccccc3)C(C)C)n(N)c2=O)cc1 1.31% [at 102 µM], O=C(/C=C/c1cccc(C(F)(F)F)c1)N1CCN(c2ccccn2)CC1 13.1% [at 102 µM], CC(=O)N/N=C/c1cc2c(cc1[N+](=O)[O-])OCO2 1.79% [at 102 µM], CCCC(=O)Nc1ncnc2c1ncn2[C@@H]1O[C@@H]2OP(=O)(O)OC[C@H]2[C@H]1OC(=O)CCC 4.63%, CCOc1ccc(N2C(=O)CC(N(CCc3ccc(OC)c(OC)c3)C(=S)Nc3ccccc3)C2=O)cc1 (configuration not stated) 1.28%, Cc1cc(C)c(CN2CCN(C(=O)Cn3ccc(NC(=O)OCc4ccccc4)nc3=O)CC2)c(C)c1 -47.4% [at 0.501 µM], Cc1oc2ccc(O)c(CN3CCC(C)CC3)c2c1C(=O)Nc1ccccc1 -28.5%, COc1ccc2oc(=O)c(-c3cn4c(n3)sc3cc(OC)ccc34)cc2c1 -0.0294%, Cc1cc(C(F)(F)F)n2ncc(-c3ccccc3)c2n1 -32.2%, COc1cc(OC)c(C(=S)N2CCCC2)cc1OC 10.9% [at 0.501 µM], COc1cc(OC)cc(-c2c(-c3cccs3)c3cc(-c4ccc(OC)cc4F)ccc3n2C)c1 2.09% [at 0.501 µM], CCOc1ccc(C(=O)CCC(=O)Nc2ccncc2)cc1 -14% [at 12.7 µM], CCOC(=O)C1CCN(C(=O)CSc2c3c(nc4ccc(Cl)cc24)CCCC3)CC1 2.68%, CCCCCOC(=O)c1ccc(N2C(=O)C3C4C=CC(C4)C3C2=O)cc1 (configuration not stated) 11.8% [at 102 µM], CCS(=O)(=O)Nc1ccc(C2=NN(C(C)=O)C(c3cccs3)C2)cc1 (configuration not stated) 7.26% [at 102 µM], Cc1cccc(NC(=S)N2CCC(c3nc4ccccc4s3)CC2)c1 30.9% [at 0.501 µM], COc1ccc(C(=O)Nc2ccc(F)cc2F)cc1 29.4% [at 12.7 µM], Cc1ccc(C(=O)Nc2ccn(C)n2)cc1 0.254% [at 12.7 µM]

Potency, inactive and 22.4 µM (active):
O=C(c1ccc2c(c1)N(Cc1ccc(F)cc1)C(=O)c1ccccc1S2(=O)=O)N1CCN(c2ccccn2)CC1

Potency, active:
CCOc1cccc(=O)c2c(C)n(CC3CCCO3)c(C)c12 (configuration not stated) 70.8 µM, O=C(CC1C(=O)NCCN1CC(c1ccccc1)c1ccccc1)NCCc1cn[nH]c1 (configuration not stated) 44.7 µM, Cc1ccc2cc(C#N)c(NCCNC(=S)NCCCN3CCOCC3)nc2c1 39.8 µM, Cc1ccc(Nc2nc(N)nc(CN3CCN(Cc4ccccc4)CC3)n2)cc1Cl 50.1 µM, CC1CCN(c2oc(-c3ccccc3F)nc2C#N)CC1 7.94 µM, CCS(=O)(=O)Nc1cc(C(=O)OC)ccc1C(=O)OC 2.82 µM, O=C(C[n+]1cc(Br)cc2ccccc21)c1ccc(F)cc1 50.1 µM, CN1CCN(/N=C2/C(=O)Nc3ccc([N+](=O)[O-])cc32)CC1 50.1 µM, COc1ccc(-c2noc(CCCC(=O)NC3CCCC3)n2)cc1OC 79.4 µM, COc1ccc(N2CCN(Cc3ccc(Br)s3)CC2)cc1 3.16 µM, Cc1cc(C)n(-c2nc(O)cc(=O)[nH]2)n1 4.47 µM, CCOc1ccc(N2CC(C(=O)NCCN3C(=O)S/C(=C\c4cccnc4)C3=O)CC2=O)cc1 (configuration not stated) 39.8 µM, CCOC(=O)C1=C(O)/C(=C/c2cc(C)n(-c3ccccc3)c2C)N=C1C 50.1 µM, Cc1cc(F)ccc1NC1(c2ccccc2)C(=O)c2ccccc2C1=O 14.1 µM, CN1CCN(c2nc3c(c(=O)[nH]c(=O)n3C)n2Cc2cccc3ccccc23)CC1 25.1 µM, C#CCOc1ccc(/C=C2/C(=O)ON=C2C)cc1OCC 39.8 µM, CCS(=O)(=O)N1Cc2ccccc2CC1C(=O)Nc1nc2ccc(F)cc2s1 (configuration not stated) 31.6 µM, C/C(CC1CC(C)(C)OC1=O)=N/Nc1nc(-c2ccccc2)cs1 (configuration not stated) 3.16 µM
